Results filed as inconclusive are left out. Activity calls are given as the source filed them. Unless noted, the call rests on the fitted dose curve; in most records, active means well fitted curve in the direction sought with a large enough effect in the repeat runs; inconclusive means weak or mixed curves; inactive means no such curve, though single readings can be large; an effect the other way counts as inactive or inconclusive.
Key:
[1] = qHTS assay to identify small molecule agonists of the peroxisome proliferator-activated receptor delta (PPARd) signaling pathway - cell viability counter screen (AID 743211); further: nearly all actives have a fitted effect of over 55% in size
How it was run: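 Viability was measured as CellTiter-Glo luminescence (30 min, room temperature) in the same wells as the beta-lactamase readout. GeneBLAzer PPARd UAS-bla HEK293H cells received compound after 5 h plating and were incubated 17 h at 37 C.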

[2] = molecular target: Peroxisome proliferator-activated receptor delta (Homo sapiens) (UniProt Q03181); assay: qHTS assay to identify small molecule agonists of the peroxisome proliferator-activated receptor delta (PPARd) signaling pathway (AID 743212; calls by dose curve)
How it was run: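 Beta-lactamase reporter readout: a ratiometric FRET signal from the LiveBLAzer substrate after 2 h at room temperature. Compound exposure at 37 °C in PPARδ-bla HEK293H cells driven by an upstream activator sequence.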

[3] = qHTS assay to identify small molecule antagonists of the peroxisome proliferator-activated receptor delta (PPARd) signaling pathway - cell viability counter screen (AID 743213); further: nearly all actives have a fitted effect of over 50% in size
How it was run: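 HEK293H cells with the PPARd UAS-bla reporter, co-treated 17 h at 37 C with compounds and L165041 (300 nM final), were lysed with CellTiter-Glo. Luminescence indicated viable cell content.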

[4] = molecular target: Peroxisome proliferator-activated receptor delta (Homo sapiens) (UniProt Q03181); assay: qHTS assay to identify small molecule antagonists of the peroxisome proliferator-activated receptor delta (PPARd) signaling pathway (AID 743215; active means well fitted inhibition curve with a large enough effect in the signal ratio in the repeat runs, not every such curve was filed as active; the % refers to the signal ratio;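 further: cells stimulated with agonist L165041 at 300 nM final during compound exposure; series mostly up to about 62 µM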)
How it was run: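 Agonist L165041 (300 nM final) added with compound to PPARd-bla HEK293H UAS-bla reporter cells; 17 h incubation at 37 C. Read-out: LiveBLAzer FRET substrate, 2 h at room temperature, fluorescence intensity.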

[5] = qHTS assay to identify small molecule antagonists of the farnesoid-X-receptor (FXR) signaling pathway - cell viability counter screen (AID 743221; active means well fitted cell-killing curve with a large enough effect in the repeat runs, not every such curve was filed as active; further: nearly all actives have a fitted effect of over 50% in size)
How it was run: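 Cytotoxicity counter screen run in the FXR-bla reporter wells: HEK 293T cells exposed to compound with 50 uM (final) chenodeoxycholic acid for 16 h, 37 C, then viability measured by CellTiter-Glo luminescence after 30 min, room temperature.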

[6] = molecular target: Vitamin D3 receptor (Homo sapiens) (UniProt P11473); assay: qHTS assay to identify small molecule antagonists of the vitamin D receptor (VDR) signaling pathway (AID 743223; active means well fitted inhibition curve with a large enough effect in the signal ratio in the repeat runs, not every such curve was filed as active; the % refers to the signal ratio)
How it was run: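 Antagonist mode: compound added to VDR-bla cells alongside agonist 1alpha,25-dihydroxyvitamin D3 (3 nM final), incubation 16 h at 37C. Read-out is LiveBLAzer FRET fluorescence, 2 h at room temperature.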

[7] = molecular target: Vitamin D3 receptor (Homo sapiens) (UniProt P11473); assay: qHTS assay to identify small molecule agonists of the vitamin D receptor (VDR) signaling pathway (AID 743222; calls by dose curve)
How it was run: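 Agonist mode, beta-lactamase reporter: fluorescence from LiveBLAzer B/G FRET substrate (2 h, room temperature) read after 16 h compound treatment at 37 C of VDR-bla cells, which were pre-incubated 4 h after seeding.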

[8] = qHTS assay to identify small molecule agonists of the farnesoid-X-receptor (FXR) signaling pathway - cell viability counter screen (AID 743218); further: nearly all actives have a fitted effect of over 45% in size
How it was run: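 Viability counter screen in the same wells: CellTiter-Glo luminescence, 30 min room-temperature incubation, measured after the beta-lactamase read. Cells were GeneBLAzer FXR-UAS-bla HEK 293T, compound-treated 16 h at 37C.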

[9] = molecular target: Bile acid receptor (Homo sapiens) (UniProt Q96RI1); assay: qHTS assay to identify small molecule agonists of the farnesoid-X-receptor (FXR) signaling pathway (AID 743220; active means well fitted activation curve with a large enough effect in the signal ratio in the repeat runs, not every such curve was filed as active; the % refers to the signal ratio)
How it was run: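 FXR-UAS-bla HEK 293T cells carrying a UAS-driven beta-lactamase reporter were plated for 5 h at 37C/5% CO2, then exposed to DMSO-dissolved Tox21 10K compounds for 16 h at 37C. A LiveBLAzer B/G FRET substrate was loaded for 2 h at room temperature before fluorescence reading.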

[10] = molecular target: Bile acid receptor (Homo sapiens) (UniProt Q96RI1); assay: qHTS assay to identify small molecule antagonists of the farnesoid-X-receptor (FXR) signaling pathway (AID 743217; active means well fitted inhibition curve with a large enough effect in the signal ratio in the repeat runs, not every such curve was filed as active; the % refers to the signal ratio)
How it was run: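 Antagonist mode: chenodeoxycholic acid at 50 uM final stimulates a UAS-driven beta-lactamase reporter in HEK 293T FXR-bla cells during 16 h, 37C compound exposure. Read-out is FRET substrate fluorescence after 2 h at room temperature.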
On the % scale 0 is the no-effect control and ±100 the full control effect.

Sequence of Vitamin D3 receptor (Homo sapiens) (P11473 whole entry, looked up): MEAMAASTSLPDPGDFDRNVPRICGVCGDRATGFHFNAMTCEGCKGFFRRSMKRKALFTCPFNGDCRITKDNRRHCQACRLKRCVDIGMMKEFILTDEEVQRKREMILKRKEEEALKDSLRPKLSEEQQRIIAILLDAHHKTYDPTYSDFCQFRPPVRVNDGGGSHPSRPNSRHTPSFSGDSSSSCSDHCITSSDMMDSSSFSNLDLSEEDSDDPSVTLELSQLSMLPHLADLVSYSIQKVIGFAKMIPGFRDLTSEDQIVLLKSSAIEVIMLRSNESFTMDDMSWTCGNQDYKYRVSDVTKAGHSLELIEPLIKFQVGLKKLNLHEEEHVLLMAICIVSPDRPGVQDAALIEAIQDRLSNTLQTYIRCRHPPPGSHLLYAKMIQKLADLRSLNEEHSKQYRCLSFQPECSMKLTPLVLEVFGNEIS
Sequence of Peroxisome proliferator-activated receptor delta (Homo sapiens) (Q03181 whole entry, looked up): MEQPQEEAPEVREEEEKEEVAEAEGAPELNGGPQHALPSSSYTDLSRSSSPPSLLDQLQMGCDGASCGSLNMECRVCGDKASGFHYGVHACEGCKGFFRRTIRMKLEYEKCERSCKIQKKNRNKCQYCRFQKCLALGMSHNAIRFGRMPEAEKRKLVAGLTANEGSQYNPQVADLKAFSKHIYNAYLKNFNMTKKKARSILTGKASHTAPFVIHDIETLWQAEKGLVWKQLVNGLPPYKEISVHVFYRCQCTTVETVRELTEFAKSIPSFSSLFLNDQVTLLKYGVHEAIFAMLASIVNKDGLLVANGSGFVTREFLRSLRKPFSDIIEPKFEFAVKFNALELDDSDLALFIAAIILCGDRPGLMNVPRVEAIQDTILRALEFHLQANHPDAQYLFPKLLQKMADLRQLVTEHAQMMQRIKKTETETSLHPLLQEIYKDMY
Sequence of Bile acid receptor (Homo sapiens) (Q96RI1 whole entry, looked up): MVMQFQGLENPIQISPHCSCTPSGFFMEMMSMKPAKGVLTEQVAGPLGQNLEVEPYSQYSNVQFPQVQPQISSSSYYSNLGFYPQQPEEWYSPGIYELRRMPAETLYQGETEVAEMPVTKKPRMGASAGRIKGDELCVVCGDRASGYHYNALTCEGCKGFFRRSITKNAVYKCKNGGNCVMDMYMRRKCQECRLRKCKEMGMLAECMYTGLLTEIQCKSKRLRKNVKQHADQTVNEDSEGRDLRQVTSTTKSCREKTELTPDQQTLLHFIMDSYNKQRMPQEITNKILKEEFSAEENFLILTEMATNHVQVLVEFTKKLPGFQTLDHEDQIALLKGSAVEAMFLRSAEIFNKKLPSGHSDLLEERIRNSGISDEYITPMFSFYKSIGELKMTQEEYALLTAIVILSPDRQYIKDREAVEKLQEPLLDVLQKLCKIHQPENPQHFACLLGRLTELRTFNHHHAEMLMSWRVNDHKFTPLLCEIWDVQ

CC(C)CC(=O)OCc1ccccc1
inactive: Potency [1] | outcome [2] | Potency [3] | outcome [4] | outcome [5] | outcome [6]

O=C(O)[C@@H]1CSCN1
inactive: Potency [1] | outcome [2] | Potency [3] | outcome [4] | outcome [5] | outcome [7] | outcome [6]

CCC1(C)NC(=O)NC1=O (centres undefined)
inactive: Potency [1] | outcome [2] | Potency [3] | outcome [4] | Potency [8] | outcome [7] | outcome [6]

CC(C)S
inactive: Potency [1] | outcome [2] | Potency [3] | outcome [4] | Potency [8] | outcome [7]

CO[C@@]1(NC(=O)CSCC#N)C(=O)N2C(C(=O)O)=C(CSc3nnnn3C)CS[C@@H]21
inactive: Potency [1] | outcome [2] | Potency [3] | outcome [4] | Potency [8] | outcome [7]

O=Cc1ccc(F)c(Br)c1
inactive: Potency [1] | outcome [2] | Potency [3] | outcome [4] | Potency [8] | outcome [5] | outcome [7] | outcome [6]

CCC(=O)Nc1ccc(O)cc1
inactive: Potency [1] | outcome [2] | Potency [3] | outcome [4] | Potency [8] | outcome [5] | outcome [7] | outcome [6]

Cc1ccc([N+](=O)[O-])c(N)c1
inactive: Potency [1] | outcome [2] | Potency [3] | outcome [4] | Potency [8] | outcome [6]

CN1CCN(c2c(F)cc3c(=O)c(C(=O)O)cn(CCF)c3c2F)CC1
inactive: Potency [1] | outcome [2] | Potency [3] | outcome [4] | Potency [8] | outcome [5] | outcome [6]

COc1nc(C)nc(NC(=O)NS(=O)(=O)c2ccccc2OCCCl)n1
inactive: Potency [1] | outcome [2] | Potency [3] | outcome [4] | outcome [9] | outcome [5]

Cc1ccc(C=O)s1
inactive: Potency [1] | outcome [2] | Potency [3] | outcome [4] | Potency [8] | outcome [5] | outcome [7] | outcome [6]

C=Cc1ccccc1
inactive: Potency [1] | outcome [2] | Potency [3] | outcome [4] | Potency [8] | outcome [5] | outcome [7] | outcome [6]

Cc1c(-c2ccccc2)oc2c(C(=O)OCCN3CCCCC3)cccc2c1=O
inactive: Potency [1] | outcome [2] | Potency [3] | outcome [4] | Potency [8] | outcome [7] | outcome [6]

NCCCN1CCN(CCCN)CC1
inactive: Potency [1] | outcome [2] | Potency [3] | outcome [4] | outcome [5] | outcome [7] | outcome [6]

CN(C)Cc1ccccc1
inactive: Potency [1] | outcome [2] | Potency [3] | outcome [4] | Potency [8] | outcome [5] | outcome [6]

CC(=O)N(CC(O)CN(C(C)=O)c1c(I)c(C(=O)NCC(O)CO)c(I)c(C(=O)NCC(O)CO)c1I)c1c(I)c(C(=O)NCC(O)CO)c(I)c(C(=O)NCC(O)CO)c1I (centres undefined)
inactive: Potency [1] | outcome [2] | Potency [3] | outcome [4] | outcome [5] | outcome [7] | outcome [6]

NC(Cc1ccc(F)cc1)C(=O)O (centres undefined)
inactive: activity change, negative = cytotoxicity [1] -0.221% [at 5.95 µM] | activation [2] 5.3% [at 5.95 µM] | viability change, negative = cytotoxic [3] 5.29% [at 6.26 µM] | ratio activity, negative = inhibition [4] 5.05% [at 6.26 µM] | viability change, negative = cytotoxic [8] 4.49% [at 5.95 µM] | activity change, negative = cytotoxicity [5] -10% [at 5.95 µM] | activation [7] 5.15% [at 6.01 µM] | activity change, negative = inhibition [6] 0.285% [at 6.95 µM]

CC(Oc1c(Cl)cccc1Cl)C1=NCCN1 (centres undefined)
inactive: Potency [1] | outcome [2] | Potency [3] | outcome [4] | Potency [8] | outcome [5] | outcome [6]

CC1(C)S[C@@H]2[C@H](NC(=O)C(C(=O)O)c3ccccc3)C(=O)N2[C@H]1C(=O)O (some centres undefined)
inactive: Potency [1] | outcome [2] | Potency [3] | outcome [4] | Potency [8] | outcome [7] | outcome [6]

NC/C=C/C(=O)O
inactive: Potency [1] | outcome [2] | Potency [3] | outcome [4] | Potency [8] | outcome [5] | outcome [6]

CC(C)OC(C)C
inactive: Potency [1] | outcome [2] | Potency [3] | outcome [4] | Potency [8] | outcome [7] | outcome [6]

CN1[C@@H]2CC[C@H]1CC(OC(=O)c1c[nH]c3ccccc13)C2 (some centres undefined)
inactive: Potency [1] | outcome [2] | Potency [3] | outcome [4] | outcome [5]

O=C(O)c1cccc(Cl)c1Cl
inactive: Potency [1] | outcome [2] | outcome [4] | Potency [8] | outcome [5] | outcome [7] | outcome [6]

CCOc1ccc(OCC)c(Cl)c1
inactive: Potency [1] | outcome [2] | Potency [3] | outcome [10] | outcome [9] | outcome [5]

CC(=O)N[C@@H](CC(C)C)C(=O)O
inactive: Potency [1] | outcome [2] | Potency [8] | outcome [9] | outcome [5] | outcome [6]

O=C(CCCl)NCc1ccccc1
inactive: Potency [1] | outcome [2] | Potency [3] | outcome [4] | outcome [5] | outcome [6]

CCN1CC(CCN2CCOCC2)C(c2ccccc2)(c2ccccc2)C1=O (centres undefined)
inactive: Potency [1] | outcome [2] | Potency [3] | outcome [10] | Potency [8] | outcome [9] | outcome [5]

CCC/C=C/CO
inactive: Potency [1] | outcome [2] | Potency [3] | Potency [8] | outcome [9] | outcome [5] | outcome [7] | outcome [6]

CC(C)C(=O)OC/C=C/c1ccccc1
inactive: Potency [1] | outcome [2] | outcome [4] | outcome [10] | Potency [8] | outcome [9] | outcome [5] | outcome [7] | outcome [6]

CCCCCCCCCCCCCCCCOP(=O)([O-])OCC[N+](C)(C)C
inactive: Potency [1] | outcome [2] | outcome [4] | outcome [5] | outcome [7] | outcome [6]

CC(C)=CCCC(C)CCOC=O (centres undefined)
inactive: Potency [1] | outcome [2] | outcome [4] | outcome [10] | Potency [8] | outcome [9] | outcome [5]

Reference: PubChem BioAssay (Tox21)
